Shiga inhibitor = inhibitors of Shiga toxin in Vero cells | inhibition, % at 38.7 µM | Vero cells, Shiga toxin protein synthesis inhibition reporter | AID 2315 | hit rate 9.2% among 290,000; in the data active = inhibition mostly above about 28%, no sharp cut-off; inactive = mostly below about 43%; note: 0% is about no effect
FBPA Giardia inh = blocks Giardia fructose-bisphosphate aldolase activity; purified Giardia FBPA; Potency, µM (doses to about 59.6 µM), without a hit: top-dose activity, negative = inhibition, usual class: inhibitors; hit rate 0.71% among 290,000; AID 2451; note: potency is the fitted concentration of half-maximal effect; % is set by controls: 0 for no effect and ±100 for the full control effect; nearly all actives have a fitted effect of over 55% in size
Target sequence (A8B2U2 whole entry, looked up): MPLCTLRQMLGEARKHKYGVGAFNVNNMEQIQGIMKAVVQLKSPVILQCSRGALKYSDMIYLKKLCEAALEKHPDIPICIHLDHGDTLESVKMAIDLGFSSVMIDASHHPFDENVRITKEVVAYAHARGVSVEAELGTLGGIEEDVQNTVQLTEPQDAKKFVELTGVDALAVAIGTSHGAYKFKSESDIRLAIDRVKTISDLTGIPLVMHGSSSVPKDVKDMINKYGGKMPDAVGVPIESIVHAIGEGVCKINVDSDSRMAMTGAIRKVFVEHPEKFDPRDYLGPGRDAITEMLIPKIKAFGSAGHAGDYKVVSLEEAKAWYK
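Giardia FBPA (40 nM reagent) was preincubated 10 min at RT with compound (up to 57.5 uM final), then substrate plus GAPDH/TPI/NAD/arsenate coupling system with diaphorase/resazurin was added; resorufin fluorescence (525/598 nm) was read after 20 min.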
CHX counter = affects cycloheximide protein synthesis inhibition readout, counter-screen | cell reporter, cycloheximide protein synthesis inhibition counterscreen | AID 2314 | hit rate 12% among 300,000 | max response, %; in the data active = max response mostly above about 13%, no sharp cut-off; inactive = mostly below about 14%; note: read at 38.3 µM for the half of the compounds with a filed dose; 0% is about no effect
LmPK inh = inhibitors of Leishmania mexicana pyruvate kinase. Q27686. purified LmPK, Kinase-Glo ATP luminescence, 1 h. Potency, µM (top dose mostly 57.5 µM), for the others: top-dose activity change, negative = inhibition, actives largely listed as inhibitors. hit rate 0.37% among 290,000. AID 1721; note: potency is the fitted concentration of half-maximal effect; % is set by controls: 0 for no effect and ±100 for the full control effect
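Purified LmPK (0.1 nM) converted ADP (0.1 mM) to ATP with PEP (0.5 mM) in imidazole buffer pH 7.2 with KCl and MgCl2, 1 h at room temperature. ATP was read by Kinase-Glo luminescence; data normalized to uninhibited and no-enzyme controls.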
NS1 inh = inhibitors of influenza NS1 protein function | Potency, µM (highest dose often 46.1 µM), for inactives: at the top dose activity, positive = more growth | hit rate 0.4% among 270,000 | AID 2326; calls by dose curve; note: potency is the fitted concentration of half-maximal effect; actives are rising curves; nearly all actives have a fitted effect of over 50% in size
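S. cerevisiae expressing influenza A NS1, grown in glucose, washed, then diluted 1:100 into pH 6.0 -URA galactose medium with 23 nl compound. Growth recovery read as OD600; NS1-free strain serves as control.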
Starred values were filed as active, the others as inactive; ? = inconclusive; . = not tested or not shown; [ ] = dose if it differs, or a comment. An excerpt weighted towards active compounds, which were near 14% of everything screened. Unless noted, calls come from the whole dose curve; as a rule, active = well fitted curve in the direction sought with a large enough effect; inconclusive = small, poorly fitted or top-dose-only effect, or another doubt; inactive = no such curve, though single readings can be large; an effect the other way counts as inactive or inconclusive.

SMILES	Shiga inhibitor	FBPA Giardia inh	CHX counter	LmPK inh	NS1 inh
Cc1ccc(Nc2nc(-c3sc(N)nc3C)cs2)cc1	46*	?	40*	-7%	5%
CS(=O)(=O)c1cnc2c(-c3ccc(F)cc3)cnn2c1N	61*	2%	58*	3%	6%
COc1ccccc1CC(=O)Nc1nc(-c2ccc(F)c(F)c2)cs1	44*	-2%	26*	-1%	-49%
Cc1cc(C)n(CCN(C)C(=O)CCc2nnc(CCC3CCCCC3)o2)n1	91*	-2%	38*	4%	1%
Nc1nc2c(ncn2C2OC(CO)CC2O)c(=O)[nH]1 (stereo unspecified)	.	2%	.	.	.
O=C(O)c1cc(C(=O)O)c(C(=O)N(Cc2cccc(Oc3ccccc3)c2)[C@H]2CCCc3ccccc32)cc1C(=O)O	-14	?	-3	.	.
Cc1ccccc1NC(=O)Cc1c(O)c2ccccc2[nH]c1=O	-4	-3%	-3	0%	9%
COc1ccc(N(CC(=O)N/N=C(\C)c2ccccc2)S(=O)(=O)c2ccccc2)cc1	-10	-4%	-6	-1%	3%
O=C(Cn1cnc(S(=O)(=O)N2CCCCC2)c1)NCc1ccco1	-13	.	-6	-11%	-4%
NC1=NCC(O)=C1c1nc2ccccc2[nH]1	14	-15%	1	-3%	.
NS(=O)(=O)c1ccc(N=Cc2c(O)c3ccccc3oc2=O)cc1	-6	0%	-2	1%	.
O=C(N/N=C\c1ccc(S(=O)(=O)O)o1)c1ccc2c(c1)OCO2	-4	2%	-3	-10%	-4%
CCc1ccc(NC(=O)CSc2nncn2-c2cccnc2)cc1	151*	3%	32*	-1%	-11%
Cc1cc2c(cc1C)NC(CC(=O)NCc1ccccc1)C(=O)N2 (stereo unspecified)	61*	0%	26*	5%	1%
COc1cccc(/C=N/NC(=O)CNC(=O)c2ccco2)c1O	54	14%	15*	-2%	1%
Cc1ccc(Nc2n[nH]c(C)c2[N+](=O)[O-])cc1	43*	4%	29*	-1%	-14%
COc1ccc(/C=N/NC(=O)c2nonc2N)cc1OC	80*	-10%	34*	-10%	2%
C[C@H]1Cc2c(-c3ccccc3)nc3c(c2CO1)CN(S(=O)(=O)c1ccc(C#N)cc1)CC3	.	5%[12.9 µM]	.	-1%[11.5 µM]	.
O=C(COc1nncc2ccccc12)Nc1ccc(F)c(F)c1	21	-3%	-4	-1%	3%
CC(=O)c1cccc(NC(=O)C(OC(=O)c2cccc(S(=O)(=O)N(C)c3ccccc3)c2)c2ccccc2)c1 (stereo unspecified)	-15	-1%	1	0%	?
Cc1nc2cnc(Nc3ccccc3)nc2n(C2CC2)c1=O	.	6%	.	.	.
Clc1cccc(-c2ccc(CNCc3ccccn3)o2)c1	81*	6%	32*	2%	0%
CC(=O)c1ccc(NC(=O)/C(Cl)=C/c2ccccc2)cc1	147*	7%	41*	-23%	-3%
CC(C)=CC(=O)N1CCCC(N2CCN(c3ccccc3C)CC2)C1 (stereo unspecified)	-13	9%	-4	-4%	6%
Cc1onc(-c2c(F)cccc2Cl)c1C(=O)N[C@H]1C(=O)N2[C@H]1SC(C)(C)[C@H]2C(=O)O	.	-4%[21.7 µM]	.	.	.
SMILES	Shiga inhibitor	FBPA Giardia inh	CHX counter	LmPK inh	NS1 inh
c1ccc(CC2CCN(c3ncnc4sccc34)CC2)cc1	41	-1%	13*	4%	.
COc1ccc(CCNC(=O)C2CCCN2S(=O)(=O)c2cccc3nsnc23)cc1OC (stereo unspecified)	-4	.	-1	-2%	-5%
CCC1(c2ccc(Cl)cc2)NC(=S)N(c2ccc(C)cc2)N1 (stereo unspecified)	90*	13%	68*	-6%	-34%
COc1ccc(CCN(CC(=O)NC2CCCC2)C(=O)Cn2nnc(-c3ccc(C)o3)n2)cc1OC	-8	-1%	5	5%	4%
Cc1cccc(C)c1Nc1oc(-c2ccccc2)nc1-c1cccc2ccccc12	.	0%	.	.	.
Cc1ccc(/C=C/C(=O)NCc2cccs2)cc1	139*	-4%	66*	-3%	-5%

Screens from PubChem.
